In PubChem BioAssay AID485317 (Broad Institute, 2010) one finds inhibition data, which are given here for 25 compounds.

Hit rate of the full screen: of about 290,000 compounds, about 11,000 (3.8%) were called active. For the sample, actives were picked, then their nearest neighbours and some compounds at random. Unmarked numbers belong to inactive results.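 The calls were made as follows: active = mean replicate inhibition above about 79%, with every replicate also reaching it (limit read from the data); inconclusive = only one of the two criteria met; inactive = mean below limit and not every replicate reaching it.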

Chain of FAD-linked sulfhydryl oxidase ALR (Homo sapiens) (P55789 whole entry, looked up): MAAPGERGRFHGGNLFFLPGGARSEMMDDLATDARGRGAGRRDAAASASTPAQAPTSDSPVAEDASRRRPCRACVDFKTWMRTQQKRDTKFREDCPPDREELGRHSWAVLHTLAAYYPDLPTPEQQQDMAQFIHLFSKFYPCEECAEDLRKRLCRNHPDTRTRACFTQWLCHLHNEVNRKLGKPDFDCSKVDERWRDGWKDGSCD

The experiment addresses FAD-linked sulfhydryl oxidase ALR (Homo sapiens) (UniProt P55789). Nature of the experiment: inhibitors of human ALR sulfhydryl oxidase, primary screen, biochemical, H2O2 detection, HRP-luminol luminescence, single point (AID 485317). The note with it: purified ALR, DTT oxidation, hits give high values, concentration not given here.
As usually defined, the inhibition is the drop in the measured response relative to a control, in per cent. Take `COc1ccc(C(=O)C2CCCN(C(=O)c3ccc(OC)o3)C2)c(C)c1` (stereo not given): the inhibition was -4%.
The value for `CCOC(=O)c1c(C)[nH]c(C(=O)OCC(=O)N2CCCC2=O)c1C` was 1.73%.
As for `Cn1cc(CCC(=O)N2CCCC(C(=O)c3ccc(C(C)(C)C)cc3)C2)cn1` (stereo not given), the inhibition was -21%.
Turning to `CCOC(=O)c1[nH]c2ccc(OC)cc2c1NC(=O)CCN1CCN(Cc2ccccc2)CC1`, the inhibition is 24.1%.
Then `NC(=O)c1c(NC(=O)CSc2nc(N)cc(=O)[nH]2)sc2c1CCCC2`, with 36%; and `Nc1ccccc1/C=N\N=C/c1ccccc1N`, with -2.8%.
The value for `O=C(CCCCCNC(=O)c1ccccc1)N/N=C/c1ccccc1` was 35.5%; that for `CCOC(=O)N1CCN(CC(=O)c2c(C)[nH]c3ccccc23)CC1` was -13%; that for `Cc1ccc(-c2c3c(=O)n(C)c(=O)n(C)c3cn2-n2cnnc2)cc1` was 97.2% (active).
In the case of `Oc1ccc(N=Nc2nccs2)c(O)c1`, the inhibition is 83.1% (active).
Consider `CCOc1ccc(OCC(=O)OC(C)C(=O)NC2CCCCC2C)cc1` (stereo not given), for which the inhibition is -1.89%.
Then `c1ccc2cc(CCCc3cc4ccccc4cn3)ncc2c1`, with 2.21%.
`Cc1cc(O)ccc1NC1=CC(=O)CC(C)(C)C1`: the inhibition was 92.3% (active).
In the case of `COc1ccc(NC(=O)CNc2cc(S(=O)(=O)N3CCOCC3)ccc2N2CCOCC2)c(OC)c1`, the inhibition is 1.23%.
In the case of `Cc1nonc1C(=O)N/N=C/c1ccc(O)cc1`, the inhibition was 99.2% (active).
`N#Cc1cccc(OC(=O)c2ccc3c(=O)n4c(nc3c2)CCC4)c1`: the inhibition is 43.5%.
For `O=C(COC(=O)COc1ccccc1F)Nc1cccc(S(=O)(=O)N2CCCCC2)c1`, the inhibition was -10.2%.
`COc1c(F)c(F)c(C(=O)O)c(Nc2ccccc2C)c1F`: the inhibition is 18.5%.
Turning to `O=C(c1cc(-c2ccc(O)cc2)on1)N1CCOCC1`, the inhibition is 99% (active).
As for `CCCC(=O)N(CCc1ccccc1)Cc1nc2ccccc2c(=O)[nH]1`, the inhibition is -7.51%.
Regarding `CN1CCN(S(=O)(=O)c2ccc(Nc3ccc(F)cc3)nc2)CC1`, the inhibition was -2.65%.
As to `CCOc1cc(/C=C2\SC(N3CCCCC3)=NC2=O)ccc1O`, the inhibition is 85.2% (active).
Regarding `CN(CC(=O)NC1CCCC1)S(=O)(=O)c1cnc[nH]1`, the inhibition was -4.3%.
For `COc1ccc2c(CC(=O)NNC(=O)c3ccccc3F)coc2c1`, the inhibition is -9.32%.
Consider `Cc1nc(SCC(=O)NC2CCCCC2C)c(C#N)c(C)c1C` (stereo not given), for which the inhibition is -0.312%.
